697 NFkB inh: lowers PMA/ionomycin-induced NF-kB signal in 697 B cells; 697 B-cell NF-kB luciferase reporter, 16 h; 330,000 tested, 0.33% active; AID 435022; inhibition, % at 4 µM; in the data active = inhibition above about 35%
Beta cell apopt: blocks beta cell apoptosis | INS-1E cytokine-induced death, ATP luminescence, 48 h; percent of positive-control rescue, neutral wells zero | protection from apoptosis, % (test concentration not listed) | 300,000 tested, 0.8% active;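 active = Every replicate reaches about 75%, or at least half do and their mean reaches it too, limit read from the data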;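 note: 0% = cytokine-treated negative control wells and 100% = positive control rescue; higher means more ATP so stronger rescue from cytokine killing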
Mdm2 MdmX PPI: human Mdm2/MdmX binding inhibition | O15151+Q00987 | SaOS-2 split-luciferase Mdm2/MdmX complementation, luminescence | inhibition, % at 8 µM | 330,000 tested, 3% active | AID 485346;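 active = inhibition of at least 50% at 8 µM in the primary screen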
Target sequence (O15151 whole entry, looked up): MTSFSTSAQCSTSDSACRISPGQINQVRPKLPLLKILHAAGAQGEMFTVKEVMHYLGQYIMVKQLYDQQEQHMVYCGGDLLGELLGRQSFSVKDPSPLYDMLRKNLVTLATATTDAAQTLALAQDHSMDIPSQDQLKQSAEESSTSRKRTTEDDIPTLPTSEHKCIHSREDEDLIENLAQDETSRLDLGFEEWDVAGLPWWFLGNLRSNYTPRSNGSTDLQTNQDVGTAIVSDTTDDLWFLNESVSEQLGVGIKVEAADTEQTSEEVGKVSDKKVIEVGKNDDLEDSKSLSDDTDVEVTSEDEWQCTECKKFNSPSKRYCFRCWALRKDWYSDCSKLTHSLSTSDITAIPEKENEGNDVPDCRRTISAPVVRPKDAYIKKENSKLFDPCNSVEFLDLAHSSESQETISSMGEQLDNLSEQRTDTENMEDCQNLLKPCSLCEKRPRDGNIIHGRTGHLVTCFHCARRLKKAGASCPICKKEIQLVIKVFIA
Target sequence (Q00987 whole entry, looked up): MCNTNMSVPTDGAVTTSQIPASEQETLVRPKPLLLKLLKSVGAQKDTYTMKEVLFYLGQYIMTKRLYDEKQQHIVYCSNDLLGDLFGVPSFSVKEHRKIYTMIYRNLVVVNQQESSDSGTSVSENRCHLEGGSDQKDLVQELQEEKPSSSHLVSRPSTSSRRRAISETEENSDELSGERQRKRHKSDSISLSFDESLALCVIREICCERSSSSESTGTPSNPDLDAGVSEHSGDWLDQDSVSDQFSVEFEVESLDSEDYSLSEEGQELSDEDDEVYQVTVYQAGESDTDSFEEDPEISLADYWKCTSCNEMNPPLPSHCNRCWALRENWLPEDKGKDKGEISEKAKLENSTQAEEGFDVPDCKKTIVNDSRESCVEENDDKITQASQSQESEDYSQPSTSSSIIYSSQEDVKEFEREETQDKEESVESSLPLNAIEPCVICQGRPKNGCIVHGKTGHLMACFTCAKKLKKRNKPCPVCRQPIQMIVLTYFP
Jurkat NFkB inh: lowers PMA/ionomycin-induced NF-kB signal in Jurkat cells. PMA/ionomycin-induced NF-kB luciferase reporter, luminescence. inhibition, % at 4 µM. 330,000 tested, 0.53% active; in the data active = inhibition above about 50%
Gli-Sufu antag: Gli-Sufu pathway antagonism. Sufu-KO-LIGHT fibroblasts, Gli luciferase reporter luminescence. inhibition, % at 5 µM. 340,000 tested, 0.74% active;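 active = inhibition above about 55%, limit read from the data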;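 note: 0% = DMSO-treated cells and 100% = wells with medium but no cells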
CSC inhib: blocks cancer stem cells. AID 2717. inhibition, % at 7.5 µM. cancer stem cell-like cells viability, luminescence. 300,000 tested, 1.1% active; in the data active = inhibition above about 75%; tested in HMLE shEcad cells
Mdm2 MdmX conf: confirmation of human Mdm2/MdmX interaction inhibitors; Mdm2-MdmX binding, luminescent assay; shares compounds with Mdm2 MdmX PPI; 10,000 tested, 55% active; AID 489028; inhibition, % at 8 µM; in the data active = inhibition above about 40%
Full FLuc ctr: inhibits full-length luciferase, flagging false Mdm2/MdmX hits. SaOS-2 full-length luciferase counterscreen, luminescence. 6,200 tested, 77% active. inhibition, % at 8 µM. shares compounds with Mdm2 MdmX PPI;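 active = mean inhibition at 8 µM reaching about 37%, which flags the compound as non-specific, limit read from the data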;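 note: p53-null SaOS-2 cells with luciferase driven by a doxycycline-inducible promoter; compound on cells about two nights before reading with doxycycline added after day one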
Gli antag conf: Gli-SUFU antagonism confirmation, single concentration | shares compounds with Gli-Sufu antag | Sufu-KO-LIGHT cells, Gli luciferase reporter, luminescence | inhibition, % at 5 µM | 2,500 tested, 40% active;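 active = mean inhibition at 5 µM reaching about 45%, limit read from the data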;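 note: plate controls were DMSO-treated cells for no effect and wells lacking cells for full effect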
SufuKO cytotox: cytotoxicity counter-screen for Gli-SUFU antagonists; Sufu-KO-LIGHT cells cytotoxicity, ATP luminescence; 2,500 tested, 32% active; AID 651994; cytotoxicity, % at 5 µM; shares compounds with Gli-Sufu antag;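 active = mean cytotoxicity at 5 µM above about 25%, limit read from the data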;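 note: cells exposed to compound overnight for roughly 16 to 18 hours; plate controls were DMSO wells with cells for no effect and medium without cells for full effect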
Wnt3a counter: inhibits Wnt3a reporter, counter-screen for Gli-SUFU antagonists; shares compounds with Gli-Sufu antag; Wnt-LIGHT cells, Wnt3a-driven luciferase reporter, luminescence; inhibition, % at 6.25 µM; 2,500 tested, 20% active; AID 651995;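 active = mean inhibition above about 25%, limit read from the data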
Active calls of the source: *; . = not tested or not shown. Hits are enriched below; roughly 4.5% of the tested compounds scored in any of these assays.

SMILES | 697 NFkB inh | Beta cell apopt | Mdm2 MdmX PPI | Jurkat NFkB inh | Gli-Sufu antag | CSC inhib | Mdm2 MdmX conf | Full FLuc ctr | Gli antag conf | SufuKO cytotox | Wnt3a counter
O=c1[nH]c(=O)n(Cc2ccco2)c2c1C(C(F)(F)F)(C(F)(F)F)N=C(c1ccc(F)cc1)N2 | -19 | 102* | 65* | 24 | 51 | 31 | 84* | 58* | 65* | 16 | 62*
C=CCN(C(=O)CCC(=O)Nc1cc(C)on1)C(C(=O)NC1CCCC1)c1ccc(OC)cc1OC (stereo not given) | 4 | 0 | 28 | 19 | -8 | . | . | . | . | . | .
CCCCCCSc1ccc([C@H]2N[C@@](CC(C)C)(C(=O)OC)[C@H]3C(=O)N(CC)C(=O)[C@@H]23)cc1 | 5 | 60 | 26 | 17 | -1 | 44 | . | . | . | . | .
Cc1ccc(C(C#N)c2ccc3c(C(F)(F)F)cc(C(F)(F)F)nc3n2)cc1 (stereo not given) | -22 | 39 | 58* | 3 | 53 | 86* | -1 | . | 59* | 15 | 52*
O=C(CCCCn1cnc2c(=S)nc[nH]c21)Nc1ccc(C(=O)O)c(O)c1 | . | . | . | . | -2 | . | . | . | . | . | .
Nc1nc2ccccc2n1/N=C/c1ccc([N+](=O)[O-])s1 | -28 | 108* | 56* | 19 | 54 | 5 | 47* | 48* | 53* | 19 | -118
CC1(c2nnc(-c3cccc(Cl)c3)o2)CC(c2ccc(Cl)cc2)=NO1 (stereo not given) | 10 | -1 | 4 | -2 | 21 | 9 | . | . | . | . | .
Cc1ccc2c3c(cccc13)-c1ccccc1C2=O | -52 | 5 | -57 | -35 | . | 11 | . | . | . | . | .
CC(c1ccc(F)cc1)n1cc(C(=O)NCc2ccccn2)nn1 (stereo not given) | 17 | -1 | 28 | -7 | -6 | -10 | . | . | . | . | .
CC1(NC(=O)Nc2cccc3ccccc23)CCS(=O)(=O)C1 (stereo not given) | -13 | 0 | 16 | -5 | 10 | -12 | . | . | . | . | .
O=C(CSc1n[nH]c(=O)n1-c1ccccc1)N1CCOCC1 | 4 | 7 | 20 | 1 | 53 | 8 | . | . | 22 | 11 | 15
COC(=O)Cc1[nH]n(-c2nc3ccccc3s2)c(=O)c1C(C)=Nc1ccc(C)cc1 | 15 | 5 | 56* | 45 | 90* | -5 | 56* | 32 | 94* | 14 | 106*
CN(C)c1nc(-c2ccccn2)nnc1-c1ccccc1 | -20 | 5 | 76* | -2 | 66* | -9 | 4 | . | 66* | 24 | 72*
CCN1CCc2c(sc(NC(=O)c3cc4ccccc4cc3OC)c2C(N)=O)C1 | -111 | 21 | 100* | 2 | 69* | 24 | 18 | . | 20 | 18 | -48
CCOC(=O)c1c(C2COc3ccccc3O2)csc1NC(=O)c1ccccc1 (stereo not given) | 25 | 3 | 7 | -8 | 9 | -5 | . | . | . | . | .
CC(=O)Nc1ccc(S(=O)(=O)N(C)CC(=O)N(C)Cc2sccc2C)cc1 | -1 | -4 | 1 | -13 | -1 | . | . | . | . | . | .
Cc1cc(C(=O)CN2CCC(C)CC2)c(C)n1-c1ccccc1F | -48 | 5 | 66* | -59 | 70* | -7 | 76* | 70* | 76* | 34* | 83*
N#C/C(=N\Nc1ccc(Cl)cc1)C(N)=S | -72 | 33 | 64* | -14 | 60* | 37 | 64* | 44* | 59* | 12 | 32*
O=C(Nc1cc(Sc2ccccn2)cc([N+](=O)[O-])c1)c1ccc(Cl)cc1 | -42 | 75* | 52* | 21 | 53 | 46 | 12 | . | 20 | 10 | -58
CCN(CCCNC(=O)c1cc2c(-c3cccc(OC)c3)nn(C)c2s1)Cc1ccccc1 | -6 | -5 | 55* | 2 | 59* | 7 | 26 | . | 16 | 7 | -31
COC(=O)Cc1ccc(NC(=O)c2ccc(Br)o2)cc1 | 2 | 0 | -20 | -59 | -4 | 30 | . | . | . | . | .
COc1cccc(N2CCN(Cc3nc4ccccc4c(=O)[nH]3)CC2)c1 | -3 | . | 5 | 13 | 8 | -13 | . | . | . | . | .
CC(C)(C)c1ccc(C(=O)NNC(=O)CNC(=O)c2cccs2)cc1 | 0 | -1 | 10 | -7 | -6 | -5 | . | . | . | . | .
O=C(NNC(=O)c1ccccc1OCc1ccccc1)c1ccccc1F | -36 | 5 | -11 | -14 | -2 | 1 | . | . | . | . | .
CCN(CC)c1ccc(/C=N/NC(=O)c2c(Cl)cnn2C)c(O)c1 | -3 | 95* | 71* | 32 | 87* | -6 | 81* | 27 | 68* | 33* | 59*
SMILES | 697 NFkB inh | Beta cell apopt | Mdm2 MdmX PPI | Jurkat NFkB inh | Gli-Sufu antag | CSC inhib | Mdm2 MdmX conf | Full FLuc ctr | Gli antag conf | SufuKO cytotox | Wnt3a counter
COc1ccc2c(c1OC)C(=O)OC2C1c2c(cc3c(c2OC)OCO3)CCN1C (stereo not given) | 19 | -7 | 25 | 1 | 51 | 13 | . | . | 34 | 17 | -6
CC1CCC(C(C)C)C(OC(=O)Cn2c(-c3ccccc3)[n+](C)c3ccccc32)C1 (stereo not given) | -24 | 104* | 93* | 49 | 87* | 17 | 94* | 38* | 89* | 38* | 38*
Cc1cccc(-n2ncc3c(N(C)C4CCCCC4)ncnc32)c1 | -79 | . | 90* | 27 | 56* | 55 | 87* | 84* | 76* | 69* | 99*
CCN(CC)c1nc(-c2ccccn2)nc(-c2ccccc2)c1C#N | 9 | . | 59* | 4 | 63* | -15 | 38 | . | 25 | 12 | 10
CCC(=O)OCCn1c(Br)nc2c1c(=O)[nH]c(=O)n2C | 10 | 3 | -10 | 7 | 5 | 9 | . | . | . | . | .
COc1ccc(CN(C(=O)c2ccc(C)cc2)C2CCS(=O)(=O)C2)cc1 (stereo not given) | 6 | -2 | 22 | 16 | 0 | -11 | . | . | . | . | .
COC(=O)c1ccc(-c2ccc(OC)c([C@H]3[C@H]4C=CC[C@@H](C)[C@@H]4C(=O)N3Cc3ccccc3)c2)cc1 | 31 | -10 | 62* | -23 | 54 | 21 | 45* | 46* | 50* | 38* | -2
CCOC(=O)c1sc(NC(=O)c2cc(-c3ccccc3)nc3ccccc23)c(C#N)c1C | -16 | 45 | 94* | -16 | 53 | 53 | 91* | 47* | 74* | 11 | 65*
Cc1cc(=O)oc2cc(NC(=O)C(C)N3C(=O)C4CCCCC4C3=O)ccc12 (stereo not given) | 22 | 0 | -10 | -6 | 9 | . | . | . | . | . | .
COC(=O)c1ccccc1S(=O)(=O)C(C)(C)C | 16 | -7 | 2 | -1 | 11 | -6 | . | . | . | . | .
COc1ccc(C2=Nn3c(nnc3-c3ccccc3OC)SC2)cc1OCC1CC1 | -75 | 32 | 74* | -2 | 65* | . | 66* | 86* | 60* | 65* | -105
